# Data taken from PubChem BioAssay (Tox21).
# Inconclusive results are not listed. Activity calls are given as the source filed them. The call rests on the fitted dose curve; in most records, active means well fitted activation curve with a large enough effect in the repeat runs; inconclusive means weak or mixed curves; inactive means flat fitted curve, though single readings scatter.
# Assay: A CellTox Green Cytotoxicity Assay to monitor cytotoxicity in HEK293 cells - 24 hour (AID 1224875)
# Conditions: CellTox Green fluorescence; series mostly up to 76.8 µM; activity change: at the top concentration
# Procedure, shortened: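 Tox21 screen in HEK293: membrane-impermeant cyanine dye fluoresces on binding dead-cell DNA; compound pinned 5 h post-seeding, plates held at 37 C, signal read repeatedly through 40 h.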
# Further: nearly all actives have a fitted effect of over 45% in size.
# On the % scale 0 is the no-effect control and ±100 the full control effect; potency means the concentration at half of the fitted maximal effect.
Structure (SMILES),activity change,Potency
Cc1cccc(C)c1NC(=O)CN1CCCCCC1,"0.0919% [at 35.3 µM, active compounds read high] (inactive)",
OCCN(CCO)CCN(CCO)CCO,-1.05% (inactive),
CCOC(=O)NCCC[Si](OCC)(OCC)OCC,-9.12% (inactive),
O=C(CCCl)NCc1ccccc1,"0.828% [at 35.3 µM, active compounds read high] (inactive)",
O=c1[nH]cnc2c1ncn2[C@@H]1O[C@H](CO)[C@@H](O)[C@H]1O,"0.366% [at 35.3 µM, active compounds read high] (inactive)",
C=CC1CO1 (stereo not drawn),2.13% (inactive),
C[C@]12C(=O)OC(=O)[C@H]1[C@H]1C=C[C@@H]2C1,6.09% (inactive),
NNS(=O)(=O)c1ccc(Oc2ccc(S(=O)(=O)NN)cc2)cc1,0.319% (inactive),
CN1CCN(C2=Nc3cc(F)ccc3Cc3ccccc32)CC1,"-4.66% [at 35.3 µM, active compounds read high] (inactive)",
Cc1cn([C@@H]2O[C@H](CO)[C@@H](O)[C@@H]2F)c(=O)[nH]c1=O,"-8.47% [at 35.3 µM, active compounds read high] (inactive)",
Cc1ncc(CO)c(CN)c1O,"-18.5% [at 35.3 µM, active compounds read high] (inactive)",
NC1=NCC2c3ccccc3Cc3ccccc3N12 (stereo not drawn),"-22.8% [at 35.3 µM, active compounds read high] (inactive)",
FC(F)(F)C(Cl)(Cl)Cl,-14.3% (inactive),
CCCOCCC,-6.07% (inactive),
Cc1cc2c(s1)Nc1ccccc1N=C2N1CCN(C)CC1,"-0.248% [at 35.3 µM, active compounds read high] (inactive)",
CCC(=O)Nc1ccc(O)cc1,"5% [at 35.3 µM, active compounds read high] (inactive)",
CCC/C=C/CO,-4.28% (inactive),
C[C@@H]1CN(c2c(F)c(F)c3c(=O)c(C(=O)O)cn(C4CC4)c3c2F)C[C@H](C)N1,"0.295% [at 15.8 µM, active compounds read high] (inactive)",
CCOC(=O)c1cc(=O)c2c(OCC(COc3cccc4oc(C(=O)OCC)cc(=O)c34)OC(=O)[C@@H](N)CCCCN)cccc2o1,"-19.9% [at 35.3 µM, active compounds read high] (inactive)",

Structure (SMILES),activity change,Potency
CCc1cc2cc(OC)c(OC)cc2c(Cc2ccccc2)n1,"-5.63% [at 35.3 µM, active compounds read high] (inactive)",
O=C(O)[C@@H]1CSCN1,"1.1% [at 35.3 µM, active compounds read high] (inactive)",
COC(=O)c1ccc2cc(C(=O)OC)ccc2c1,"4.58% [at 15.8 µM, active compounds read high] (inactive)",
Cc1ccccc1C(=O)Nc1ccc(C(=O)N2CCCC(O)c3cc(Cl)ccc32)c(C)c1 (stereo not drawn),"1.65% [at 35.3 µM, active compounds read high] (inactive)",
CCOC(=O)C(Br)c1ccccc1 (stereo not drawn),-8.18% (inactive),
Cc1ccc([N+](=O)[O-])c(N)c1,-4.71% (inactive),
C1CCOC1,-4.42% (inactive),
CCCCCCCCCCCCCCCCOP(=O)([O-])OCC[N+](C)(C)C,"27.6% [at 35.3 µM, active compounds read high] (inactive)",
O=C1CCC(C2CCCCC2)CC1,,43.6 µM (active)
CCCCCCCCOC(=O)CCCCCCCCC(=O)OCCCCCCCC,18.4% (inactive),
CCCCCCn1c(=O)c2c(ncn2C)n(C)c1=O,"0.529% [at 35.3 µM, active compounds read high] (inactive)",
CN(C)Cc1ccccc1,-1.8% (inactive),
Cc1c(N)cccc1N,1.65% (inactive),
N#Cc1ccc(C(c2ccc(C#N)cc2)n2cncn2)cc1,"-10.7% [at 35.3 µM, active compounds read high] (inactive)",
O=CCCc1ccccc1,-0.911% (inactive),
CCN(CC)CC1CCCCN1CC(=O)N1c2ccccc2C(=O)Nc2cccnc21 (stereo not drawn),"20.9% [at 35.3 µM, active compounds read high] (inactive)",
Cc1ccsc1C(=CCCN1CCC[C@@H](C(=O)O)C1)c1sccc1C,"-0.111% [at 35.3 µM, active compounds read high] (inactive)",
FC(F)(F)c1ccccc1,-10.1% (inactive),
O=S(=O)(O)C(F)(F)F,8.33% (inactive),

# Assay: A CellTox Green Cytotoxicity Assay to monitor cytotoxicity in HepG2 cells - 16 hour (AID 1224876)
# Conditions: CellTox Green fluorescence; series mostly up to 76.8 µM; cytotoxicity increase: at the top concentration
# Procedure, shortened: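 Measurements at 0, 8, 16, 24, 32 and 40 h of treatment captured CellTox Green fluorescence in HepG2 cells that had been co-plated with reagent and preincubated 5 h at 37 C/5% CO2.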
Structure (SMILES),cytotoxicity increase,Potency
Cc1cccc(C)c1NC(=O)CN1CCCCCC1,-0.856% [at 35.3 µM] (inactive),
OCCN(CCO)CCN(CCO)CCO,-0.256% (inactive),
CCOC(=O)NCCC[Si](OCC)(OCC)OCC,2.73% (inactive),
O=C(CCCl)NCc1ccccc1,-7.66% [at 35.3 µM] (inactive),
O=c1[nH]cnc2c1ncn2[C@@H]1O[C@H](CO)[C@@H](O)[C@H]1O,-12.2% [at 35.3 µM] (inactive),
C=CC1CO1 (stereo not drawn),-1.9% (inactive),
C[C@]12C(=O)OC(=O)[C@H]1[C@H]1C=C[C@@H]2C1,1.13% (inactive),
NNS(=O)(=O)c1ccc(Oc2ccc(S(=O)(=O)NN)cc2)cc1,6.29% (inactive),
CN1CCN(C2=Nc3cc(F)ccc3Cc3ccccc32)CC1,-9.21% [at 35.3 µM] (inactive),
Cc1cn([C@@H]2O[C@H](CO)[C@@H](O)[C@@H]2F)c(=O)[nH]c1=O,-0.607% [at 35.3 µM] (inactive),
CCCc1c2oc(C(=O)O)cc(=O)c2cc2c(=O)cc(C(=O)O)n(CC)c12,2.71% [at 35.3 µM] (inactive),
Cc1ncc(CO)c(CN)c1O,-6.73% [at 35.3 µM] (inactive),
NC1=NCC2c3ccccc3Cc3ccccc3N12 (stereo not drawn),-42.4% [at 35.3 µM] (inactive),
FC(F)(F)C(Cl)(Cl)Cl,8.21% (inactive),
CCCOCCC,-1.32% (inactive),
Cc1cc2c(s1)Nc1ccccc1N=C2N1CCN(C)CC1,0.969% [at 35.3 µM] (inactive),
CCC(=O)Nc1ccc(O)cc1,-5.03% [at 35.3 µM] (inactive),
CCC/C=C/CO,-0.648% (inactive),

Structure (SMILES),cytotoxicity increase,Potency
CCOC(=O)c1cc(=O)c2c(OCC(COc3cccc4oc(C(=O)OCC)cc(=O)c34)OC(=O)[C@@H](N)CCCCN)cccc2o1,-8.45% [at 35.3 µM] (inactive),
O=C(O)[C@@H]1CSCN1,-5.69% [at 35.3 µM] (inactive),
COC(=O)c1ccc2cc(C(=O)OC)ccc2c1,-13.5% [at 15.8 µM] (inactive),
Cc1ccccc1C(=O)Nc1ccc(C(=O)N2CCCC(O)c3cc(Cl)ccc32)c(C)c1 (stereo not drawn),1.75% [at 35.3 µM] (inactive),
CCOC(=O)C(Br)c1ccccc1 (stereo not drawn),-0.257% (inactive),
Cc1ccc([N+](=O)[O-])c(N)c1,0.0292% (inactive),
C1CCOC1,-0.428% (inactive),
O=C1CCC(C2CCCCC2)CC1,,38.9 µM (active)
CCCCCCCCOC(=O)CCCCCCCCC(=O)OCCCCCCCC,-16.1% (inactive),
CCCCCCn1c(=O)c2c(ncn2C)n(C)c1=O,-19.8% [at 35.3 µM] (inactive),
CN(C)Cc1ccccc1,1.89% (inactive),
Cc1c(N)cccc1N,0.95% (inactive),
N#Cc1ccc(C(c2ccc(C#N)cc2)n2cncn2)cc1,-3.96% [at 35.3 µM] (inactive),
O=CCCc1ccccc1,-9.68% (inactive),
Cc1ccsc1C(=CCCN1CCC[C@@H](C(=O)O)C1)c1sccc1C,-5.71% [at 35.3 µM] (inactive),
FC(F)(F)c1ccccc1,-5.93% (inactive),
O=S(=O)(O)C(F)(F)F,4.92% (inactive),
